Mcl1 Bid PPI: Mcl-1/Bid binding inhibitors, primary screen, biochemical, TR-FRET, 1536-well; TR-FRET Mcl-1/Bid-Dy647 peptide binding; actives 0.97% (n = 220,000); inhibition, % at 21.7 µM; Induced myeloid leukemia cell differentiation protein Mcl-1 (Homo sapiens), Q07820; AID 1021, 2008;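 active = compounds that cut the binding signal by more than half at the single screening dose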;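 note: His-tagged Mcl-1 with europium anti-His antibody binding Bid BH3 peptide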
Target sequence (Q07820 whole entry, looked up): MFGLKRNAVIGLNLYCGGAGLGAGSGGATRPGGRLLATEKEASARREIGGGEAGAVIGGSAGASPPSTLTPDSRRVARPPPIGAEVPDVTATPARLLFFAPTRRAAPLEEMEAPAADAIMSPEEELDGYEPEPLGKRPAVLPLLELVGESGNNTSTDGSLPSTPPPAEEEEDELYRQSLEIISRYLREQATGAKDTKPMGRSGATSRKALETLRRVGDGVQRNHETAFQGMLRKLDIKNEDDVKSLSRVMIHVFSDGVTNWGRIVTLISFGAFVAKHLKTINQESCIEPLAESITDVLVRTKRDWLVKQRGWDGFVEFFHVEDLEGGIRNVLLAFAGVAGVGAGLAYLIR
Mcl-1 Bim block: inhibitors of Bim peptide binding to Mcl-1, primary screen, biochemical, bead-based flow cytometry, multiplex | Bim peptide-Mcl-1 binding | AID 1009, 2008 | inhibition, % at 10 µM | Induced myeloid leukemia cell differentiation protein Mcl-1 (Homo sapiens), Q07820 | actives 0.1% (n = 190,000); in the data active = inhibition above about 40%
eIF4E-4G inh: eIF4E–eIF4G protein interaction inhibitors, primary screen, biochemical, uHTS, TR-FRET, eIF4GI fragment | Eukaryotic translation initiation factor 4E (Mus musculus) + Eukaryotic translation … | TR-FRET eIF4E-eIF4GI(517-606) binding, 2 h | inhibition, % at 21.7 µM | actives 0.37% (n = 220,000);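 active = inhibition above about 30%, limit read from the data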
Hck-Nef inh: inhibitors of Nef-activated human Hck kinase, primary screen, biochemical, Z-Lyte FRET, 384-well, Hck-YEEI. Tyrosine-protein kinase HCK (Homo sapiens), P08631. Recombinant Hck-YEEI plus Nef, Z-Lyte FRET kinase assay. inhibition, % at 20 µM. actives 0.68% (n = 220,000). AID 463187, 2010;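 active = Hck-Nef kinase inhibition above about 50%, limit read from the data; inactive = inhibition below that limit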
Mcl1 Noxa PPI: Mcl-1/Noxa binding inhibitors, primary screen, biochemical, TR-FRET, 1536-well. Induced myeloid leukemia cell differentiation protein Mcl-1 (Homo sapiens), Q07820. TR-FRET Mcl-1/Noxa peptide binding, 2 h. inhibition, % at 21.7 µM. actives 1.5% (n = 220,000). AID 1022, 2008;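 active = compounds that cut the protein-peptide binding signal by more than 50% relative to plate controls in a single-dose test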;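 note: His-tagged Mcl-1 with rhodamine Noxa BH3 peptide and terbium anti-His antibody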
14-3-3 Bad PPI: inhibitors of 14-3-3 zeta/Bad binding, primary screen, biochemical, TR-FRET, bovine 14-3-3 zeta | actives 0.71% (n = 220,000) | inhibition, % at 21.7 µM | 14-3-3 protein zeta/delta (Bos taurus), P63103 | TR-FRET 14-3-3zeta/Dy647-pBad peptide displacement, 1 h;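 active = inhibition above about 70%, limit read from the data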
Target sequence (P63103 whole entry, looked up): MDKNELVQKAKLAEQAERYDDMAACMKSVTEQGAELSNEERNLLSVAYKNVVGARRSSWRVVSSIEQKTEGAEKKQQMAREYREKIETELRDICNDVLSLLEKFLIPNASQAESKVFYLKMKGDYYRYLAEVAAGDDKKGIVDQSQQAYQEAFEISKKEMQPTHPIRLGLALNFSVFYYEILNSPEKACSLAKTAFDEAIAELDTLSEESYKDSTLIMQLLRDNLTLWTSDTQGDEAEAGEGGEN
Of the large screens only hits and unclear results are named; the others gave an inactive call; [ ] = another dose, or the depositor's remark. Most compounds without a hit are left out; they make up all but 3.5% or so of the library.

COC(=O)c1sc(NC(=O)/C=C/c2ccc(C)cc2)nc1C	none
CCN(C(=S)NCc1ccccc1)c1ccccc1	none
Cn1c(-c2ccc(F)cc2)cnc1NCc1ccc(C#N)cc1	none
Cc1ccc(CC(=O)NCCS(=O)c2ccc(C)cc2)cc1 (stereo unspecified)	none
CCOC(=O)N1CCN(c2cc(NCCC(=O)O)c3c4c(onc24)-c2ccccc2C3=O)CC1	Mcl1 Noxa PPI 73
Cc1c(C(=O)OCCOc2ccc(Br)cc2)sc(=S)n1C	none
Cc1ccc(/C=N/N=C2\SCC(=O)N2CC2CC2)cc1	none (no result: Mcl-1 Bim block)
Nc1ccc2c(c1)N=[N+]([O-])c1cc(N)ccc1C2	none (no result: Mcl-1 Bim block)
Cc1c(NC(=O)COC(=O)c2cc(-c3ccc(-c4ccccc4)cc3)nc3ccccc23)c(=O)n(-c2ccccc2)n1C	Mcl1 Bid PPI 82
NC(=O)NC(CC(=O)NCCc1ccc(S(N)(=O)=O)cc1)c1ccc(Cl)cc1 (stereo unspecified)	Mcl1 Bid PPI 83.6 (no result: Mcl-1 Bim block)
Cc1ccc(NC(=O)CN2C(=O)S/C(=C\c3cccn3-c3cccc(C(=O)O)c3)C2=O)cc1C	Hck-Nef inh 50.3
Brc1ccccc1OCCCCn1cnc2ccccc21	none
Cc1ccc(S(=O)(=O)N(CC(=O)NC2CCCC2)c2cccc(C)c2)cc1	none
N=c1c(C(=O)NCc2ccccc2)cc2c(=O)n3ccccc3nc2n1Cc1ccco1	Mcl1 Noxa PPI 58 (no result: eIF4E-4G inh, 14-3-3 Bad PPI)
CC(C)OCCCNC(=O)c1c(N)n(/N=C/c2cccs2)c2nc3ccccc3nc12	Mcl1 Bid PPI 61
Cc1ccc(O)c(NC2=C(Cl)C(=O)N(Cc3ccccc3)C2=O)c1	Mcl1 Bid PPI 56, eIF4E-4G inh 31, Mcl1 Noxa PPI 88
Cc1ccc(S(=O)(=O)/N=C2/C=C(C3C(=O)CC(C)(C)CC3=O)C(=O)c3ccccc32)cc1	Mcl1 Noxa PPI 79.8
CCc1ccccc1NNC(=O)c1snnc1C	none (no result: Mcl-1 Bim block)
OCCN1CCN(C(c2cccs2)c2ccc3cccnc3c2O)CC1 (stereo unspecified)	Mcl1 Bid PPI 82, eIF4E-4G inh 46[fluorescence artefact?], Mcl1 Noxa PPI 95
Cc1cccc(C)c1-n1cccc1/C=C1\SC(=S)N(c2cccc(C(=O)O)c2)C1=O	Mcl1 Bid PPI 51.7, Mcl1 Noxa PPI 51.3
CCOC(=O)c1c(C)n(OCc2ccccc2)c2ccc3nonc3c12	none
COc1ccccc1NC(=O)N1CCCC1C(=O)Nc1nnc(C(C)C)s1 (stereo unspecified)	14-3-3 Bad PPI 78[fluorescence artefact?]
CCO[C@@H]1OC(C(=O)O)=C[C@H](c2ccc(C(F)(F)F)cc2)[C@H]1CCCO	none
CCOC(=O)c1[nH]c2ccc(Br)cc2c1NC(=O)CCN1CCCC(C)(C)C1	none
COc1cc(N2CCCC2)c(OC)cc1/C=C(/C#N)c1cccc(F)c1	Mcl1 Noxa PPI 80
Cc1nc(NC(=O)c2ccco2)sc1-c1csc(Nc2ccc(Cl)cc2)n1	Mcl1 Noxa PPI 62
S=c1[nH]nc(-c2ccncc2)n1/N=C/c1cn(-c2ccccc2)nc1-c1ccccc1	none (no result: Mcl-1 Bim block)
COc1cc(CN2CCCC(C(=O)c3ccccc3SC)C2)cc(OC)c1 (stereo unspecified)	none
COc1ccc(C2CC(c3ccccc3)Nc3nc(NS(C)(=O)=O)nn32)cc1 (stereo unspecified)	none (no result: Mcl-1 Bim block)
Cc1csc(NC(=O)C2CCN(S(=O)(=O)c3cccs3)CC2)n1	Mcl1 Bid PPI 84
COc1ccc(N(C(=O)Cc2cccs2)C(C(=O)NC2CCCCC2)c2cccn2C)cc1 (stereo unspecified)	14-3-3 Bad PPI 90
CC(C)CC1NC(=O)N(CC(=O)c2ccc3c(c2)OCCO3)C1=O (stereo unspecified)	Mcl1 Noxa PPI 98
CCN1CCN(Cc2ccc(NC(=O)c3ccc(C)c(NC(=O)c4nccn4C)c3)cc2C(F)(F)F)CC1	none (no result: Mcl-1 Bim block)
COc1cc([N+](=O)[O-])cc(/C=N/NC(=O)c2cncc(Br)c2)c1O	none (no result: Mcl-1 Bim block)
COc1ccc(CN(CCN2CCOCC2)C(=O)c2c(F)cccc2F)cc1OC	14-3-3 Bad PPI 80
COc1ccc(C(=O)Nc2ccc3c(c2)C(=O)c2ccccc2C3=O)cc1OC	Mcl1 Bid PPI 85, Mcl1 Noxa PPI 68
COc1ccc(/C=C/C(=O)c2ccc(OC)cc2OC)c(OC)c1	none
COc1cc2c(cc1OC)C(Nn1cnnc1)=NC1(CCCC1)C2	Mcl1 Bid PPI 91 (no result: Mcl-1 Bim block)
COc1ccc(OC)c(C2C(C(=O)Nc3nc4ccccc4s3)=C(C)NC3=C2C(=O)CCC3)c1 (stereo unspecified)	none
CCN(CC)S(=O)(=O)c1ccc(N2CCOCC2)c(NC(=O)c2cnccn2)c1	none
Cc1cc(C)c(NC(=O)CN2CCC(NC(=O)NC3CCCCC3)CC2)c(C)c1	none
CC(C)(C)OC(=O)NCCC(=O)Oc1ccc2ccc(=O)oc2c1	Hck-Nef inh 73.4
CCOc1ccccc1C(=O)NC1CC2CCCC(C1)N2Cc1nnnn1Cc1ccco1 (stereo unspecified)	none
Cc1cccc(NC(=O)c2cc3c(s2)-c2c(C)cccc2OC3)n1	Hck-Nef inh 87.0 (not shown: Mcl-1 Bim block)
O=C(NCCN1CCOCC1)c1nn2c(c1Cl)NC(c1ccccc1)CC2C(F)(F)F (stereo unspecified)	eIF4E-4G inh 45.3
O=S(=O)(c1ccc(F)cc1)N1CCN(c2ccc(-c3ccccc3)nn2)CC1	none
Oc1ccc(NC(=S)N=Nc2c(O)[nH]c3ccc(Br)cc23)cc1	Mcl1 Noxa PPI 57.4
CC(C)(C)n1nnnc1C(c1cccnc1)N1CCN(C2CCCCC2)CC1 (stereo unspecified)	none
C=C(C)C(=O)N1CC2(CC(c3cccc(NC(=O)/C(C)=C\C)c3)=NO2)C[C@H]1C(N)=O (stereo partly specified)	none (no result: Mcl-1 Bim block)
Cc1cc(=O)oc2cc(OC(=O)c3cncc(Br)c3)ccc12	Hck-Nef inh 68.8
CCOc1ccc(Oc2c(/C=N/NC(=O)C3CC3)c(C)nn2-c2ccccc2)cc1	none
C=CCc1ccccc1OCC(O)CN(C(C)C)C(C)C (stereo unspecified)	14-3-3 Bad PPI 71
O=C(Cn1nnc(-c2ccccc2NC(=O)c2cccs2)n1)Nc1ccccc1	Mcl1 Bid PPI 87.0
COCCCNC(=O)c1c(N)n(/N=C/c2ccccn2)c2nc3ccccc3nc12	none (no result: Mcl1 Bid PPI, eIF4E-4G inh, Mcl1 Noxa PPI, 14-3-3 Bad PPI)
C=C(C)CNC(=S)N=Nc1c(O)[nH]c2ccc([N+](=O)[O-])cc12	Mcl1 Noxa PPI 65
O=C(Nc1nc2ccccc2s1)c1ccc(Cl)s1	none
Cc1cc(Br)ccc1SCC(=O)OCC(=O)NCc1ccco1	Mcl1 Noxa PPI 55 (no result: Mcl-1 Bim block)

Compound activity as filed in PubChem BioAssay.
